Assay results taken from PubChem BioAssay (NCI).
About 83,000 compounds went through this panel and 20% of them were active in at least one assay; those are over-represented in the sample as a whole.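 The test compound was applied at a single concentration to cells in 96-well plates for 48 hours, and percent growth was recorded.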 A number with no mark means an inactive call. Calls of active or inactive are those of the source. The calls were made as follows: active = growth percent below 10; inactive = the rest.

Columns and labels:
Experiment in all cases: NCI-60 one-dose screen, 48 h (100 = growth as untreated, 0 = no growth, -100 = all killed)
Conditions in all cases: 10 µM
DU-145 prostate = tested on: DU-145 prostate
K-562 leukemia = tested on: K-562 leukemia
MALME-3M melanoma = tested on: MALME-3M melanoma
MDA-MB-231 breast = tested on: MDA-MB-231 breast
RXF 393 renal = tested on: RXF 393 renal
SF-268 CNS = tested on: SF-268 CNS
SF-295 CNS = tested on: SF-295 CNS
SF-539 CNS = tested on: SF-539 CNS
UACC-257 melanoma = tested on: UACC-257 melanoma
M14 melanoma = tested on: M14 melanoma
HCT-15 colon = tested on: HCT-15 colon
HT29 colon = tested on: HT29 colon
SNB-75 CNS = tested on: SNB-75 CNS
SNB-19 CNS = tested on: SNB-19 CNS
U251 CNS = tested on: U251 CNS
PC-3 prostate = tested on: PC-3 prostate
SK-MEL-5 melanoma = tested on: SK-MEL-5 melanoma
UACC-62 melanoma = tested on: UACC-62 melanoma
LOX IMVI melanoma = tested on: LOX IMVI melanoma
SK-MEL-28 melanoma = tested on: SK-MEL-28 melanoma

Row | SMILES | growth (DU-145 prostate) | growth (K-562 leukemia) | growth (MALME-3M melanoma) | growth (MDA-MB-231 breast) | growth (RXF 393 renal) | growth (SF-268 CNS) | growth (SF-295 CNS) | growth (SF-539 CNS) | growth (UACC-257 melanoma) | growth (M14 melanoma) | growth (HCT-15 colon) | growth (HT29 colon) | growth (SNB-75 CNS) | growth (SNB-19 CNS) [%] | growth (U251 CNS) | growth (PC-3 prostate) [%] | growth (SK-MEL-5 melanoma) | growth (UACC-62 melanoma) | growth (LOX IMVI melanoma) | growth (SK-MEL-28 melanoma)
1 | CCN1CCN(CCC(=O)Nc2cccc(-n3cc(-c4ccncc4)c(-c4ccc(Cl)c(OC)c4)n3)c2)CC1 | 12.4% | -34% (active) | -63.6% (active) | 4.87% (active) | -7.05% (active) | 35.4% | 9.42% (active) | -51.9% (active) | -85.5% (active) | -63.4% (active) | 13.7% | -23.4% (active) | 9.22% (active) | 39.4 | -7.85% (active) | 16.5 | -3.03% (active) | -17% (active) | -47.5% (active) | -52.3% (active)
2 | Cn1cnc([N+](=O)[O-])c1/C=C1\Oc2ccc(Br)cc2C1=O | 91.9% | 67.1% | 96.2% | 91.8% | 102% | 90% | 87.6% | 104% | 84.8% | 95.4% | 70.4% | 83.8% | 88.1% | 90.1 | 101% | 81.5 | 91.2% | 96.6% | 72.8% | 97.4%
3 | CC1(C)N=C(N)N=C(N)N1c1cccc(C#N)c1 | 46.7% | 20.7% | 70.7% | 78.4% | 50.7% | 29.8% | 35.3% | 46.2% | 73.3% | 40% | 33% | 35.9% | 77.4% | 66.8 | 28.5% | 43.1 | 52.4% | 54.1% | 21% | 95%
4 | COc1ccc(C2=Cn3c(CCC(=O)c4nc5ccccc5[nH]4)nnc3SC2)cc1 | 97.7% | 3.14% (active) | 102% | 92.2% | 112% | 107% | 83.7% | 92% | 107% | 111% | 104% | 58.2% | 110% | 113 | 94.1% | 84.2 | 87.7% | 106% | 83.7% | 111%
5 | Nc1ccc(CC[C@H]2CCC/C=C/[C@@H]3C[C@H](O)C[C@H]3[C@H](O)/C=C/C(=O)O2)cc1 | 16.2% | 11.4% | -14% (active) | -80.5% (active) | -36.3% (active) | 10.2% | 13% | 25.3% | 4.74% (active) | 3.35% (active) | 6.58% (active) | -39.8% (active) | 32.3% | 29.5 | 15.8% | 12.9 | -84.9% (active) | 11.7% | -74.4% (active) | 5.16% (active)
6 | COc1cc(C)ccc1Oc1nc(Nc2ccc(N3CCOCC3)cc2)ncc1NC(=O)Nc1cc(C(F)(F)F)cc(C(F)(F)F)c1 | 23.3% | 40.3% | 108% | 51.5% | -27.6% (active) | 49.7% | 60.2% | 65.6% | 84.3% | 73% | 66.6% | 63.8% | 65.9% | 61.4 | 53.1% | 38.1 | 82.6% | 82.6% | 47.1% | 94%
7 | COc1ccc(/C=C2/SC(=S)NC2=O)c(OC)c1OC | 97.9% | 84% | 65.7% | 62.7% | 81.5% | 80.5% | 76.5% | 83.2% | 88.9% | 87.4% | 75.6% | 98.3% | 77.8% | 88.2 | 83.5% | 75.6 | 73.8% | 68.6% | 65.9% | 86.9%
8 | CC(=O)C1N=NCC1c1ccccc1 (stereo not given) | 110% | 80.4% | 95.2% | 97.9% | 106% | 104% | 95.4% | 103% | 110% | 99.3% | 96.9% | 105% | 92.1% | 99.9 | 110% | 95.5 | 98.4% | 83.8% | 103% | 112%
9 | CN(C)CCOc1ccc(-c2nc3sccn3c2-c2ccnc(S(C)(=O)=O)n2)cc1 | 112% | 102% | 112% | 110% | 113% | 117% | 103% | 102% | 101% | 112% | 101% | 103% | 88.5% | 99.1 | 95.1% | 87.2 | 101% | 105% | 97.5% | 110%
10 | CC(=O)Nc1ccc2c(c1)C(=O)c1cccc(C(=O)O)c1-2 | 116% | 115% | 148% | 112% | 109% | 104% | 100% | 106% | 105% | 107% | 107% | 115% | 91% | 101 | 108% | 99.5 | 95.5% | 109% | 109% | 97.9%
11 | O=C(Nc1nc(-c2ccccc2)nc2c1sc(=S)n2-c1ccccc1)C(F)(F)F | 99.6% | 79.4% | 124% | 89.7% | 98% | 98.4% | 88.4% | 96.5% | 82.9% | 101% | 88.4% | 94.8% | 96.5% | 105 | 90.6% | 79.5 | 90.4% | 86% | 84.4% | 104%
12 | COc1ccc2nc(-c3ccc(Cl)cc3)cc(-c3nnc(SC/C(=N\O)c4ccccc4)n3-c3ccccc3)c2c1 | 84.3% | 59% | 118% | 86.3% | 66.7% | 83.5% | 102% | 103% | 72.1% | 78.6% | 84.4% | 71.8% | 102% | 104 | 85.8% | 54.1 | 79.1% | 89.4% | 76.1% | 94.3%
13 | CN1CCN(CCC(=O)Nc2cccc(-n3cc(-c4ccncc4)c(-c4ccc(Cl)c(O)c4)n3)c2)CC1 | 25.8% | 12.8% | 47.6% | -72% (active) | 30% | 50.8% | 19.3% | -4.71% (active) | 46.3% | 12.3% | 39.3% | 4.91% (active) | 24.5% | 55 | 32.4% | 29.3 | 24.2% | 46.9% | 15.7% | 57.7%
14 | CS(=O)(=O)c1nccc(-c2c(-c3cccc(OCc4ccc(F)cc4)c3)nc3sccn23)n1 | -53.8% (active) | 47.3% | 60.4% | 77.5% | 79.6% | 90.2% | 105% | 104% | 17% | 71.2% | 59.2% | 82.9% | 95.9% | 83.2 | 96.6% | 59.3 | 5.39% (active) | 60.1% | 36.6% | 62.8%
15 | CCOC(=O)c1cocc1C(=O)O | 113% | 92.6% | 106% | 118% | 114% | 108% | 101% | 107% | 103% | 103% | 103% | 110% | 83.3% | 107 | 103% | 112 | 104% | 116% | 103% | 104%
16 | CC(C)C[C@H](NC(=O)Cn1cccc(CNC(=O)c2ccccc2)c1=O)B(O)O | 43.1% | 11.6% | -35.3% (active) | -2.81% (active) | -19% (active) | -19.5% (active) | 1.43% (active) | -16.6% (active) | -9.26% (active) | 12.2% | 64.7% | -0.24% (active) | -4.6% (active) | 34.1 | 17.2% | 35.8 | -34.3% (active) | -17.1% (active) | -60.4% (active) | 19.4%
